Shown are actives, neighbours in structure and some others; about 11% of the full set was active somewhere.
AmpC detergent – qHTS Inhibitors of AmpC Beta-Lactamase (assay with detergent); P00811; AmpC hydrolysis of nitrocefin, absorbance 480 nm, 0.01% Triton; Potency, µM (highest dose often 114 µM), for the others: top-dose activity change, negative = inhibition, most hits filed as inhibitors; 370,000 tested, 0.041% active;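 further: potency means the concentration at half of the fitted maximal effect; 0% = no-compound wells and -100% = no-enzyme wells; nearly all actives have a fitted effect of over 25% in size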
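20 mM phosphate pH 7.0 + 0.01% (detergent screen) or 0.0001% Triton X-100; 5.3 nM AmpC reagent; cpd preinc 15 min RT; nitrocefin (800 uM stock) to start; A480 q20 s × 4 min; Activity was normalised to no-enzyme and no-compound control wells.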
Pf growth 96h – Primary qHTS for delayed death inhibitors of the malarial parasite plastid, 96 hour incubation | P. falciparum luciferase reporter growth, 96 h | 320,000 tested, 6.9% active | Potency, µM (highest dose often 28.7 µM), for inactives: at the top dose activity change, negative = inhibition, most hits filed as inhibitors | AID 504834, 2011; further: potency means the concentration at half of the fitted maximal effect; on the % scale 0 is the no-effect control and ±100 the full control effect
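Luminescence readout: decreased luciferase signal marks inhibited growth of reporter-expressing P. falciparum in infected red cells (2% hematocrit, 0.05% parasitemia final), exposed to compound two generations (96 h, 37 C, 5% CO2).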
HCV inhibitor – qHTS Assay for Inhibitors of Hepatitis C Virus (HCV) | Huh7.5.1 HCVcc-Cre infection, luciferase reporter, 44 h | Potency, µM (top dose mostly 41.8 µM), without a hit: at the top dose activity change, negative = inhibition, actives largely listed as inhibitors | 340,000 tested, 3.4% active | AID 651820, 2012; further: potency means the concentration at half of the fitted maximal effect; on the % scale 0 is the no-effect control and ±100 the full control effect
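Cells seeded at 1,000/well and cultured 4 h, then compounds added followed by HCVcc-Cre virus (~0.5 moi). After 44 h further culture, luciferase substrate was added, plates held 15 min at room temperature, and luminescence read for 15 sec.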
AMA1 RON2 block – qHTS for Inhibitors of AMA1-RON; Towards Development of Antimalarial Drug Lead: Primary Screen. Plasmodium falciparum AMA1 (3D7) - RON2 peptide interaction. AlphaScreen AMA1-biotinylated RON2 peptide binding. Potency, µM (titrated, usually from 58.2 µM), for the others: top-dose activity change, negative = inhibition, actives largely listed as inhibitors. 360,000 tested, 0.2% active. AID 720542, 2013;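 further: potency means the concentration at half of the fitted maximal effect; 0% = vehicle wells and -100% = peptide control; nearly all actives have a fitted effect of over 45% in size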
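AMA1 (3D7) with his tag at 25 nM final met compounds first, then biotinylated RON2 peptide at 25 nM; detection used donor plus acceptor beads, 10 µg/mL apiece, read by AlphaScreen after 30 min at room temperature.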
Pf growth 48h – Primary qHTS for delayed death inhibitors of the malarial parasite plastid, 48 hour incubation; 310,000 tested, 5.9% active; P. falciparum luciferase growth in erythrocytes, 48 h; Potency, µM (series often up to 28.7 µM), without a hit: at the top dose activity change, negative = inhibition, hits mostly inhibitors; further: potency means the concentration at half of the fitted maximal effect; on the % scale 0 is the no-effect control and ±100 the full control effect
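In quantitative HTS format, infected erythrocytes bearing luciferase-reporter parasites were treated for a single generation at 37 C. Luminescence after adding detection reagent served as the growth measure.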
AmpC no deterg – qHTS Inhibitors of AmpC Beta-Lactamase (assay without detergent). P00811. AmpC nitrocefin hydrolysis, absorbance 480 nm, 0.0001% Triton. Potency, µM (series often up to 57.1 µM), for inactives: at the highest dose activity change, negative = inhibition, most hits filed as inhibitors. 330,000 tested, 0.52% active. AID 485341, 2010;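 further: potency means the concentration at half of the fitted maximal effect; plate controls were no compound for no effect and no enzyme for full effect; nearly all actives have a fitted effect of over 20% in size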
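AmpC (5.3 nM in the dispensed reagent) in 20 mM phosphate pH 7.0 with 0.01% (detergent screen) or 0.0001% Triton X-100 was preincubated with compounds for 15 min at room temperature. Nitrocefin was then added from an 800 uM solution, and hydrolysis was followed at 480 nm.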
CLK4 cf ADPGlo – Confirmaiton Assay for Inhibitors of CDC-like Kinase 4 (ADP-Glo Assay) | AID 1969, 2009 | 65 tested, 80% active | recombinant Clk4, RS peptide, ADP-Glo luminescence | shares compounds with Pf growth 48h | Potency, µM (highest dose often 80 µM), inactives show at the top dose activity, negative = inhibition, actives largely listed as inhibitors
Target sequence (Q9HAZ1 whole entry, looked up): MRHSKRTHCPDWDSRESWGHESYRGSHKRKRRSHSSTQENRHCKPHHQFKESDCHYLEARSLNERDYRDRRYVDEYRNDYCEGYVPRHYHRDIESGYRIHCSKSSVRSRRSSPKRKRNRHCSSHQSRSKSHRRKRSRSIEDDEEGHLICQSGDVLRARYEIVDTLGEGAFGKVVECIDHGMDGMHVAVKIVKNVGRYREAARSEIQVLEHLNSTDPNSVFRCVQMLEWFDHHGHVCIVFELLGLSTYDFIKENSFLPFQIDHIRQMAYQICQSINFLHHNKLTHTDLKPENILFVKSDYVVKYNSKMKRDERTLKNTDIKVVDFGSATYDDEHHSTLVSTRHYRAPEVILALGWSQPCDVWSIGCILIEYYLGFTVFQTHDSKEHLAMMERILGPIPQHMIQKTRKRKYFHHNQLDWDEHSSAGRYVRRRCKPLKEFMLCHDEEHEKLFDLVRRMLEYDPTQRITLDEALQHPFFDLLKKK
CLK4 ADP FP – Confirmation Assay for Inhibitors of CDC-like Kinase 4 (ADP-FP Assay); shares compounds with Pf growth 48h; recombinant Clk4, ADP Transcreener FP, RS peptide; Potency, µM (titrated, usually from 80 µM), for inactives: at the top dose activity, negative = inhibition, hits mostly inhibitors; 65 tested, 70% active; AID 1983, 2009
HCV inh confirm – qHTS Assay for Inhibitors of Hepatitis C Virus (HCV): Confirmation Assay for Cherry-picked Compounds; shares compounds with HCV inhibitor; HCVcc-Cre infectious virus cell assay, luciferase, inhibition; Potency, µM (doses to about 41.8 µM), for inactives: at the highest dose activity, negative = inhibition, hits mostly inhibitors; 640 tested, 78% active; further: potency means the concentration at half of the fitted maximal effect; nearly all actives have a fitted effect of over 80% in size
HCV host tox – qHTS Assay for Inhibitors of Hepatitis C Virus (HCV): Cytotoxicity Counterscreen for Cherry-picked Compounds | shares compounds with HCV inhibitor | HCV host cell line cytotoxicity counterscreen | Potency, µM (doses to about 41.8 µM), inactives show top-dose activity change, negative = cytotoxicity, hits mostly inhibitors | 640 tested, 22% active;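 further: potency means the concentration at half of the fitted maximal effect; 44 h compound exposure; on the % scale 0 is the no-effect control and ±100 the full control effect; nearly all actives have a fitted effect of over 55% in size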
* = called active by the depositor; ? = inconclusive; . = no result shown; ! = not active in a repeat; [ ] = dose if it differs, or a comment. The call rests on the fitted dose curve; in most records, active means well fitted curve in the direction sought with a large enough effect; inconclusive means small, poorly fitted or top-dose-only effect, or another doubt; inactive means no such curve, though single readings can be large; an effect the other way counts as inactive or inconclusive.

SMILES	AmpC detergent	Pf growth 96h	HCV inhibitor	AMA1 RON2 block	Pf growth 48h	AmpC no deterg	CLK4 cf ADPGlo	CLK4 ADP FP	others
Cc1ccc(-c2nc3c4cnn(-c5cc(Cl)ccc5Cl)c4ncn3n2)cc1	2%	.	.	.	.	.	.	.
Cc1ccc(-n2c(=O)c3cccnc3n2CC(=O)Nc2ccc(Br)cc2)cc1C	0%	.	.	.	.	.	.	.
O=C1CC(c2ccccc2)c2c(n3ncnc3[nH]c2=O)N1 (stereo not drawn)	12%	.	.	.	.	.	.	.
O=C(Nc1ccc(F)cc1)Nc1csc2c1CCCC2	23%	.	.	.	.	.	.	.
O=C(CSc1ncn(-c2ccccc2)n1)Nc1nncs1	-2%	33%[1.15 µM]	15%	-5%	14%	-20%	.	.
COc1ccc(C(=O)NCCNc2nc3c(C)cccc3cc2C#N)cc1OC	-12%	?	?	6%	-10%	103%	.	.	HCV inh confirm=18µM*;HCV host tox=26%
CCCCN1CC(c2nc3ccccc3n2CCCCOc2c(C)cccc2C)CC1=O (stereo not drawn)	25%	.	.	.	.	.	.	.
COc1cccc(C(=O)NCC(=O)OCc2cc(=O)n3c(C)csc3n2)c1	1%	.	.	.	.	.	.	.
COc1ccc(NC(=O)Cn2c(=O)n(Cc3ccco3)c(=O)c3sc4ccccc4c32)cc1OC	6%	.	.	.	.	.	.	.
CC(C)CCNC(=O)CCCN1C(=O)c2ccccc2Sc2ncccc21	-3%	.	.	.	.	.	.	.
COc1ccc(C(=O)COC(=O)c2ccccc2C(=O)N(C)c2ccccc2)c(OC)c1	-18%	0%	?	-9%	?	88%	.	.
CC1=C(C)/C(=N/OC(=O)c2cccc([N+](=O)[O-])c2)C=CC1=O	?	?	7.1µM*	0%	?	-13%	.	.	HCV inh confirm=31µM*;HCV host tox=31µM*
Clc1cccc(-c2ccc3ncnc(NCc4cccs4)c3c2)c1	?	3.3µM*	.	.	12µM*	-24%	4µM*	7.9µM*
Cc1cccc(CNc2ncnc3ccc(-c4cccc(C)c4)cc23)c1	?	3.7µM*	.	.	13µM*	?	14µM*	?
c1coc(-c2ccc3ncnc(NCc4cccs4)c3c2)c1	-20%	?	.	.	?	-42%	28µM*	28µM*
Cc1csc(CNc2ncnc3ccc(-c4ccccc4Cl)cc23)c1	?	2.6µM*	.	.	9.3µM*	-33%	8.9µM*	?
CCOc1ccc2c(C)nc(NC3=NC(C)(C)C=C(C)N3)nc2c1	-13%	12µM*	5µM*	-8%	10µM*	-8%	.	.	HCV inh confirm=7µM*;HCV host tox=?
CCCCOc1ccc(CNC(=O)c2cc3n(n2)CCCN(Cc2ccc(C)cc2)C3=O)cc1	-3%	.	.	.	.	.	.	.
O=C(c1ccccc1)C(CCc1ccccn1)CCc1ccccn1	.	.	-20%	6%	.	.	.	.
COc1cc(OC)cc(C(=O)Nc2ccc3nc(N4CCC(C)CC4)cc(C)c3c2)c1	-8%	.	.	.	.	.	.	.
COc1cccc(OCCn2c(-c3ccc(Cl)cc3)nc3ccccc3c2=O)c1	12%	.	.	.	.	.	.	.
CCc1ccc(-c2cc3c(=O)n(CC(=O)N4CCCC4)nc(C)n3n2)cc1	-9%	0%	9%	14%	1%	-9%	.	.
COc1ccc(C2CC(c3ccc(Br)cc3)=NN2C(=O)CSC2=NN3CCCC(=O)N=C3S2)cc1 (stereo not drawn)	-11%	1%	21%	-14%	?	-42%	.	.
Cc1c(C(=O)Nc2cccc([N+](=O)[O-])c2)csc1-c1ccccc1	-7%	-41%	7.1µM*	-4%	112%	-29%	.	.	HCV inh confirm=11µM*;HCV host tox=?
Cc1csc(CNc2ncnc3ccc(-c4ccc5c(c4)OCCO5)cc23)c1	?	?	.	.	12µM*	-32%	0.45µM*	0.56µM*
SMILES	AmpC detergent	Pf growth 96h	HCV inhibitor	AMA1 RON2 block	Pf growth 48h	AmpC no deterg	CLK4 cf ADPGlo	CLK4 ADP FP	others
CNc1nc(N2CCc3ccccc32)ncc1F	0%	.	3.2µM*	-8%	222%	-8%	.	.	HCV inh confirm=20µM*;HCV host tox=?
C[N+]1(CC2COC3(CCCCC3)O2)CCCCC1 (stereo not drawn)	-7%	-15%	4%	-11%	?	-12%	.	.
Cn1c2ccccc2c(=O)c2ccc(C#Cc3ccc(N)cc3)cc21	-9%	9.3µM*	6.3µM*	24%	-25%	-29%	.	.	HCV inh confirm=22µM*;HCV host tox=41%
Cc1cccc(CCNC(=O)CCS(=O)(=O)c2cc3c(cc2C)NC(=O)CO3)c1	-8%	?	-22%	19%	7%	-12%	.	.
CC(C)(c1ccccc1)c1ccc(OCCCNCCO)cc1	?	2.1µM*	?	-11%	.	63%	.	.
COc1cc(OC)cc(-c2c(-c3cccs3)c3cc(-c4ccc5[nH]ccc5c4)ccc3n2C)c1	0%	2.3µM*	11µM*	-3%	6.6µM*	-24%	.	.	HCV inh confirm=14µM*;HCV host tox=7%
Cc1ccc(C(=O)Nc2ccccc2N2CCCCC2)cc1[N+](=O)[O-]	-13%	?	2.2µM*	-1%	-18%	-22%	.	.	HCV inh confirm=16µM*;HCV host tox=28µM*
Cc1cc(C)cc(NC(=O)N2CCCN(c3ncccc3[N+](=O)[O-])CC2)c1	6%	?	-22%	1%	?	-16%	.	.
O=C(CN1CCN(S(=O)(=O)c2ccc(F)cc2)CC1)Nc1cc(C(F)(F)F)ccc1Cl	-16%	?	6%	-4%	?	16%	.	.

High-throughput results as filed in PubChem BioAssay.
